About 2,000 (36%) of roughly 5,500 compounds were called active. Inconclusive results (about 18%) are left out. This is one part of the list. Values without a mark were called inactive. Cut-off read from the data, not from the text of the source: active = normalized growth mostly below about 0.91 (no sharp cut-off); inconclusive = no clear call, values can overlap the other calls; inactive = mostly above about 0.92.
Test: chemical genetic growth profiling, strain panel (AID 1159580);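 note: tested at 20 µM; growth read once vehicle control cultures reached saturation at 30 °C; 1 = growth at the plate median or of vehicle wells; lower values mean less growth of the strain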
Conditions: growth OD

CC(C)=CCc1c2c(c3occ(-c4ccc(O)c(O)c4)c(=O)c3c1O)C=CC(C)(C)O2
normalized growth (S. cerevisiae deletion strains, locus YKL009W, strain mrt4, stronger effect = lower value): 0.867 (active) | normalized growth (S. cerevisiae deletion strains, locus YKL068W, stronger effect = lower value): 1 | normalized growth (S. cerevisiae deletion strains, locus YKL085W, strain MDH1 (second series), stronger effect = lower value): 0.947 | normalized growth (S. cerevisiae deletion strains, locus YKL085W, strain MDH1, stronger effect = lower value): 0.947 | normalized growth (S. cerevisiae deletion strains, locus YKL160W, strain elf1, stronger effect = lower value): 0.957 | normalized growth (S. cerevisiae deletion strains, locus YKR001C, strain vps1, stronger effect = lower value): 0.578 (active) | normalized growth (S. cerevisiae deletion strains, locus YKR026C, strain gcn3, stronger effect = lower value): 0.994 | normalized growth (S. cerevisiae deletion strains, locus YKR091W, strain srl3, stronger effect = lower value): 0.997 | normalized growth (S. cerevisiae deletion strains, locus YLL001W, strain dnm1, stronger effect = lower value): 0.959 | normalized growth (S. cerevisiae deletion strains, locus YLL026W, stronger effect = lower value): 0.985 | normalized growth (S. cerevisiae deletion strains, locus YLL041C, strain sdh2, stronger effect = lower value): 0.993 | normalized growth (S. cerevisiae deletion strains, locus YLR027C, strain aat2, stronger effect = lower value): 0.935 | normalized growth (S. cerevisiae deletion strains, locus YLR039C, strain RIC1, stronger effect = lower value): 0.235 (active) | normalized growth (S. cerevisiae deletion strains, locus YLR058C, strain SHM2, stronger effect = lower value): 0.239 (active) | normalized growth (S. cerevisiae deletion strains, locus YLR102C, strain apc9, stronger effect = lower value): 0.957 | normalized growth (S. cerevisiae deletion strains, locus YLR113W, strain HOG1, stronger effect = lower value): 0.868 | normalized growth (S. cerevisiae deletion strains, locus YLR221C, strain rsa3, stronger effect = lower value): 0.905 (active) | normalized growth (S. cerevisiae deletion strains, locus YLR258W, strain gsy2, stronger effect = lower value): 0.935 | normalized growth (S. cerevisiae deletion strains, locus YLR262C, strain YPT6 (second series), stronger effect = lower value): 0.995 | normalized growth (S. cerevisiae deletion strains, locus YLR262C, strain YPT6, stronger effect = lower value): 0.298 (active) | normalized growth (S. cerevisiae deletion strains, locus YLR268W, strain sec22, stronger effect = lower value): 0.495 (active) | normalized growth (S. cerevisiae deletion strains, locus YLR320W, strain mms22, stronger effect = lower value): 0.931 | normalized growth (S. cerevisiae deletion strains, locus YLR330W, strain CHS5, stronger effect = lower value): 0.36 (active) | normalized growth (S. cerevisiae deletion strains, locus YLR342W, strain FKS1 (second series), stronger effect = lower value): 0.195 (active) | normalized growth (S. cerevisiae deletion strains, locus YLR342W, strain FKS1, stronger effect = lower value): 0.959 | normalized growth (S. cerevisiae deletion strains, locus YLR357W, strain rsc2, stronger effect = lower value): 0.873 | normalized growth (S. cerevisiae deletion strains, locus YLR370C, strain arc18, stronger effect = lower value): 0.947 | normalized growth (S. cerevisiae deletion strains, locus YLR371W, strain rom2, stronger effect = lower value): 0.447 (active) | normalized growth (S. cerevisiae deletion strains, locus YLR384C, strain iki3, stronger effect = lower value): 0.98 | normalized growth (S. cerevisiae deletion strains, locus YLR418C, strain cdc73, stronger effect = lower value): 0.252 (active) | normalized growth (S. cerevisiae deletion strains, locus YML016C, strain PPZ1, stronger effect = lower value): 0.174 (active) | normalized growth (S. cerevisiae deletion strains, locus YML032C, strain rad52, stronger effect = lower value): 0.812 (active) | normalized growth (S. cerevisiae deletion strains, locus YML120C, strain ndi1, stronger effect = lower value): 0.956 | normalized growth (S. cerevisiae deletion strains, locus YML124C, strain tub3, stronger effect = lower value): 0.849 (active) | normalized growth (S. cerevisiae deletion strains, locus YMR058W, strain fet3, stronger effect = lower value): 0.755 (active) | normalized growth (S. cerevisiae deletion strains, locus YMR078C, strain ctf18, stronger effect = lower value): 0.929 | normalized growth (S. cerevisiae deletion strains, locus YMR125W, strain sto1, stronger effect = lower value): 1.01 | normalized growth (S. cerevisiae deletion strains, locus YMR129W, stronger effect = lower value): 0.981 | normalized growth (S. cerevisiae deletion strains, locus YMR205C, strain PFK2, stronger effect = lower value): 0.957 | normalized growth (S. cerevisiae deletion strains, locus YMR223W, strain ubp8, stronger effect = lower value): 0.72 (active) | normalized growth (S. cerevisiae deletion strains, locus YMR231W, strain pep5, stronger effect = lower value): 0.984 | normalized growth (S. cerevisiae deletion strains, locus YMR307W, strain GAS1, stronger effect = lower value): 0.396 (active) | normalized growth (S. cerevisiae deletion strains, locus YNL067W, strain RPL9B, stronger effect = lower value): 0.427 (active) | normalized growth (S. cerevisiae deletion strains, locus YNL071W, strain lat1, stronger effect = lower value): 0.942 | normalized growth (S. cerevisiae deletion strains, locus YNL128W, strain TEP1, stronger effect = lower value): 0.202 (active) | normalized growth (S. cerevisiae deletion strains, locus YNL153C, strain GIM3, stronger effect = lower value): 0.388 (active) | normalized growth (S. cerevisiae deletion strains, locus YNL183C, strain NPR1, stronger effect = lower value): 0.885 | normalized growth (S. cerevisiae deletion strains, locus YNL209W, strain ssb2, stronger effect = lower value): 0.883 (active) | normalized growth (S. cerevisiae deletion strains, locus YNL233W, strain BNI4, stronger effect = lower value): 0.401 (active) | normalized growth (S. cerevisiae deletion strains, locus YNL248C, strain rpa49, stronger effect = lower value): 1 | normalized growth (S. cerevisiae deletion strains, locus YNL250W, strain rad50, stronger effect = lower value): 0.966 | normalized growth (S. cerevisiae deletion strains, locus YNL271C, strain bni1, stronger effect = lower value): 0.943 | normalized growth (S. cerevisiae deletion strains, locus YNL298W, strain CLA4, stronger effect = lower value): 0.922 | normalized growth (S. cerevisiae deletion strains, locus YNL307C, strain MCK1, stronger effect = lower value): 0.546 (active) | normalized growth (S. cerevisiae deletion strains, locus YNL322C, strain KRE1 (second series), stronger effect = lower value): 0.969 | normalized growth (S. cerevisiae deletion strains, locus YNL322C, strain KRE1, stronger effect = lower value): 0.339 (active) | normalized growth (S. cerevisiae deletion strains, locus YNR049C, strain mso1, stronger effect = lower value): 0.985 | normalized growth (S. cerevisiae deletion strains, locus YNR052C, strain pop2, stronger effect = lower value): 0.682 (active) | normalized growth (S. cerevisiae deletion strains, locus YOL006C, strain TOP1, stronger effect = lower value): 0.142 (active) | normalized growth (S. cerevisiae deletion strains, locus YOL012C, strain htz1): 0.238 | normalized growth (S. cerevisiae deletion strains, locus YOL147C, strain pex11, stronger effect = lower value): 0.634 (active) | normalized growth (S. cerevisiae deletion strains, locus YOR001W, strain rrp6, stronger effect = lower value): 0.952 | normalized growth (S. cerevisiae deletion strains, locus YOR061W, strain CKA2, stronger effect = lower value): 0.257 (active) | normalized growth (S. cerevisiae deletion strains, locus YOR069W, strain VPS5, stronger effect = lower value): 0.546 (active) | normalized growth (S. cerevisiae deletion strains, locus YOR070C, strain gyp1, stronger effect = lower value): 0.951 | normalized growth (S. cerevisiae deletion strains, locus YOR080W, strain dia2, stronger effect = lower value): 0.961 | normalized growth (S. cerevisiae deletion strains, locus YOR083W, strain WHI5, stronger effect = lower value): 0.937 | normalized growth (S. cerevisiae deletion strains, locus YOR106W, strain vam3, stronger effect = lower value): 0.856 (active) | normalized growth (S. cerevisiae deletion strains, locus YOR136W, strain idh2, stronger effect = lower value): 0.837 (active) | normalized growth (S. cerevisiae deletion strains, locus YOR144C, strain elg1, stronger effect = lower value): 0.723 (active) | normalized growth (S. cerevisiae deletion strains, locus YOR184W, strain ser1, stronger effect = lower value): 0.548 (active) | normalized growth (S. cerevisiae deletion strains, locus YOR231W, strain MKK1, stronger effect = lower value): 0.917 | normalized growth (S. cerevisiae deletion strains, locus YOR265W, strain rbl2, stronger effect = lower value): 0.977 | normalized growth (S. cerevisiae deletion strains, locus YOR270C, strain vph1, stronger effect = lower value): 0.925 | normalized growth (S. cerevisiae deletion strains, locus YOR290C, strain snf2, stronger effect = lower value): 0.93 | normalized growth (S. cerevisiae deletion strains, locus YOR316C, strain cot1, stronger effect = lower value): 0.848 (active) | normalized growth (S. cerevisiae deletion strains, locus YPL051W, strain arl3, stronger effect = lower value): 0.913 (active) | normalized growth (S. cerevisiae deletion strains, locus YPL055C, strain LGE1, stronger effect = lower value): 0.203 (active) | normalized growth (S. cerevisiae deletion strains, locus YPL078C, strain atp4, stronger effect = lower value): 0.957 | normalized growth (S. cerevisiae deletion strains, locus YPL106C, strain sse1, stronger effect = lower value): 0.919 | normalized growth (S. cerevisiae deletion strains, locus YPL240C, strain hsp82, stronger effect = lower value): 0.984 | normalized growth (S. cerevisiae deletion strains, locus YPL256C, strain CLN2, stronger effect = lower value): 0.921 | normalized growth (S. cerevisiae deletion strains, locus YPR119W, strain clb2, stronger effect = lower value): 0.965 | normalized growth (S. cerevisiae deletion strains, locus YPR141C, strain kar3, stronger effect = lower value): 0.985 | normalized growth (S. cerevisiae deletion strains, locus YPR163C, strain tif3, stronger effect = lower value): 0.735 (active) | normalized growth (S. cerevisiae deletion strains, locus YPR167C, strain met16, stronger effect = lower value): 0.739 (active) | normalized growth (S. cerevisiae deletion strains, strain wtn01, stronger effect = lower value): 0.533 (active) | normalized growth (S. cerevisiae strains, strain wild type, stronger effect = lower value): 0.173 (active)

Source: PubChem BioAssay AID1159580 (chemical genetic matrix, 2015)
